Source: PubChem (several laboratories)
Hits are enriched below; roughly 3% of the tested compounds scored in any of these assays.
GDH-TPI counter-1 – GDH-TPI coupled enzyme inhibition counter-screen. GDH-TPI coupled enzyme counterscreen, NADH absorbance. inhibition, % at 4.8 µM. 360,000 tested, 1.2% active. AID 588335; in the data active = inhibition above about 30%;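 note: 0% = DMSO wells and 100% = wells lacking the enzyme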
Mtb BioA inh – BioA (M. tuberculosis) enzyme inhibition | inhibition, % at 9.99 µM | purified M. tuberculosis BioA enzyme, plate reader | 360,000 tested, 0.096% active | AID 602481; in the data active = inhibition above about 40%
Mtb FBA inh – inhibitors of M. tuberculosis fructose-bisphosphate aldolase. P9WQA3. inhibition, % at 1 µM. 360,000 tested, 2.3% active. purified M. tuberculosis FBA, fluorescence read-out;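 note: 0% = vehicle and 100% = reference inhibitor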
Target sequence (P9WQA3 whole entry, looked up): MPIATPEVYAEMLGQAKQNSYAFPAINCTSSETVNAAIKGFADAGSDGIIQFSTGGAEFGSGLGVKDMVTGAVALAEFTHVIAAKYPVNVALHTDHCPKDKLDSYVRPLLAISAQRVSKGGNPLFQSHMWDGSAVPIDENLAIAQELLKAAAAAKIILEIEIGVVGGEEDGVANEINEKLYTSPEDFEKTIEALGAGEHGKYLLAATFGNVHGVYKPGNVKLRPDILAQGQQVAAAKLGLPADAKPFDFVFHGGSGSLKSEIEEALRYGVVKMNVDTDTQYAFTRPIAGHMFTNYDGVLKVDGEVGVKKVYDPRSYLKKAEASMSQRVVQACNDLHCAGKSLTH
BH1578 lux ind – inducers of Vibrio cholerae quorum light production without autoinducers. V. cholerae BH1578 lux reporter, luminescence, 6 h. activation, % at 18.7 µM. 350,000 tested, 0.16% active. AID 588436; in the data active = activation mostly above about 9.7%, no sharp cut-off
Mtb FBA inh conf – Mtb FBA inhibition, confirmed. shares compounds with Mtb FBA inh. purified M. tuberculosis FBA, fluorescence read-out. inhibition, % at 1 µM. 5,600 tested, 78% active;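 note: 0% = vehicle wells and 100% = reference inhibitor wells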
GDH-TPI counter-2 – inhibits GDH-TPI coupling enzymes, flagging Mtb FBA hits | shares compounds with Mtb FBA inh | GDH-TPI coupled enzyme counterscreen, fluorescence | inhibition, % at 1 µM | 5,600 tested, 81% active | AID 652141; in the data active = inhibition above about 10%
Active calls of the source: *; i = inactive; . = not tested or not shown; + = active, no number. Cut-off read from the data, not from the text of the source, unless noted: active = inhibition above about 27%; inactive = the rest.

SMILES | GDH-TPI counter-1 | Mtb BioA inh | Mtb FBA inh | BH1578 lux ind | Mtb FBA inh conf | GDH-TPI counter-2
C[C@@H]1CCCCO[C@@H](CN(C)S(=O)(=O)c2ccc(F)cc2)[C@H](C)CN([C@@H](C)CO)C(=O)c2cc(NC(=O)c3ccncc3)ccc2O1 | . | -3.5 | . | . | . | .
Cc1ccn2c(NC3CCCCC3)c(-c3cccc(-c4cccc(Cl)c4)c3)nc2c1 | 15.6 | -4.5 | 32.9* | -1.3 | 112.9* | 101.3*
CC(C)N(C(=O)[C@H]1C[C@H](CC(=O)NCCN2CCOCC2)C(=O)N2CCc3c([nH]c4cc(-c5ccco5)ccc34)[C@]12C)C(C)C | 4.3 | 2.6 | 35.8* | -0.4 | 150.5* | 123.9*
CN1c2ccc(C#Cc3cccnc3)cc2[C@H]2[C@H](CCN2S(=O)(=O)c2ccccc2F)[C@@H]1CO | . | -1.5 | . | . | . | .
COc1cc(OC)cc(C(=O)c2c(C)c(C#N)c3ccccn23)c1 | -2.9 | -1.0 | -2.5 | i | . | .
Cc1cc(C(=O)NCc2ccccc2)c(=O)[nH]c1C | 3.9 | . | 55.8* | 11.1 | 102.8* | 74.1*
CCOC(=O)Nc1nnc(-c2ccc(OC)c(OC)c2)s1 | 11.7 | -1.5 | 62.2* | -0.3 | 72.4* | 58.4*
Cn1cc(-c2cccc(C(F)(F)F)c2)cc(C#N)c1=O | 16.4 | -1.6 | 45.6* | -7.7 | 93.9* | 61.8*
COc1ccc(S(=O)(=O)N(C)C[C@H]2OCCCC[C@H](C)Oc3ccc(NS(=O)(=O)c4ccc(C)cc4)cc3C(=O)N([C@@H](C)CO)C[C@@H]2C)cc1 | . | 0.2 | . | . | . | .
C[C@@H]1CCCCO[C@H](CN(C)C(=O)CCCN(C)C)[C@H](C)CN([C@@H](C)CO)C(=O)c2cc(NC(=O)Nc3ccc(F)cc3)ccc2O1 | . | -2.7 | . | . | . | .
Cc1cc(C)cc(Oc2coc3cc(OC(=O)c4cccnc4)ccc3c2=O)c1 | 4.8 | -0.8 | 32.5* | -0.5 | 47.3* | 36.1*
CC(C)CNc1oc(-c2ccccc2Cl)nc1C#N | 14.0 | . | 10.5 | -0.2 | . | .
COc1ccc(S(=O)(=O)N[C@H]2CC[C@H](CC(=O)NCc3ccccc3F)O[C@H]2CO)cc1 | . | -1.5 | . | . | . | .
Cc1cccn2c(=O)c3cc(C(=O)N4CCOCC4)n(C)c3nc12 | 17.2 | -1.0 | 66.2* | i | -9.8 | -11.0
CCOC(=O)C1=C(COC(=O)/C=C/c2ccc(SC)cc2)NC(=O)NC1C (centres undefined) | 18.7 | -0.3 | 40.2* | -0.5 | 34.8* | 22.8*
O=C(/C=C/c1ccccc1)c1c[nH]c2ccccc12 | 23.4 | -2.3 | -4.0 | i | . | .
O=c1[nH]c(=O)n(Cc2ccccc2)c2nc(-c3ccco3)cc(C(F)(F)F)c12 | 2.3 | -1.9 | 27.4* | 26.8* | 71.7* | 64.2*
CCc1nc(Nc2ccncc2)c2oc3ccccc3c2n1 | 40.1* | 0.6 | 56.8* | i | 48.8* | 40.9*
COc1ccc2oc(C(=O)OCC(=O)NCC3CCCO3)c(C)c2c1 (centres undefined) | 8.6 | -3.6 | 36.0* | i | 90.9* | 81.4*
CC(C)NC(=O)N[C@@H]1C=C[C@H](CC(=O)NC2Cc3ccccc3C2)O[C@H]1CO | . | -0.3 | . | . | . | .
COc1ccc(OC)c(/C=N\NC(=O)c2c(C)nc3cc(C)ccn23)c1 | 16.9 | -1.8 | 60.4* | 1.7 | + | +
O=C(NC(=S)Nc1ccc(CN2CCOCC2)cc1)c1ccc([N+](=O)[O-])cc1 | 2.1 | 0.1 | 32.8* | i | 4.8 | -4.0
CC(C)NC(=O)N1C[C@@H]2[C@H](c3ccccc31)[C@@H](CO)N2C(=O)c1ccccc1F | . | -1.5 | . | . | . | .
CC(C)CN1Cc2cc(-c3ccccc3)ccc2-n2nncc2C1 | . | -1.0 | 31.1* | . | + | +
COc1cccc(S(=O)(=O)N[C@@H]2CC[C@H](CC(=O)NCc3ccncc3)O[C@@H]2CO)c1 | . | -1.0 | . | . | . | .
SMILES | GDH-TPI counter-1 | Mtb BioA inh | Mtb FBA inh | BH1578 lux ind | Mtb FBA inh conf | GDH-TPI counter-2
COCCN(CCOC)c1cc(C)c(C#N)c2nc3ccccc3n12 | 6.8 | 0.9 | 38.6* | i | 43.2* | 41.0*
CO[C@@H]1CN(C)C(=O)c2ccc(NC(=O)Cc3ccccc3)cc2OC[C@H](C)N(CC2CC2)C[C@@H]1C | . | 0.0 | . | . | . | .
COc1ccc(CNC(=O)c2c(N)n(CCCN3CCOCC3)c3nc4ccccc4nc23)cc1 | 13.3 | . | 55.1* | -0.4 | 132.2* | 107.2*
Cc1c(C)c2ccc(OCC(=O)N3CCOCC3)c(C)c2oc1=O | 8.2 | 6.5 | 81.3* | -0.3 | -0.3 | -4.4
O=C(C[C@H]1CC[C@H]2[C@@H](COC[C@@H](O)CN2C(=O)c2ccc(F)cc2)O1)NCCCN1CCOCC1 | . | -1.9 | . | . | . | .
COc1cc2c(cc1OC)CN(CC(=O)Nc1ccc(Cl)cc1Cl)CC2 | 10.0 | -2.4 | 6.8 | -2.1 | . | .
C[C@@H]1CN([C@H](C)CO)C(=O)c2cc(NS(=O)(=O)c3ccc(Cl)cc3)ccc2O[C@@H](C)CCCCO[C@@H]1CN(C)C(=O)c1ccncc1 | . | -1.3 | . | . | . | .
CC1(C)Oc2ccc3ccc(=O)oc3c2[C@@H](O)[C@@H]1O | 17.9 | -2.7 | 59.1* | -0.7 | 37.6* | 27.3*
CCn1cc(/C=C(\NC(=O)c2ccccc2OC)C(=O)NCCCn2ccnc2)c2ccccc21 | 24.9 | . | -5.1 | -0.7 | . | .
COc1cccc(OCC(=O)NNC(=O)c2ccc3ccccc3c2O)c1 | 11.6 | -0.7 | 28.5* | i | + | +
O=c1[nH]cnc2sc3c(c12)CCN(Cc1ccccc1)C3 | 14.7 | . | 47.4* | -0.3 | 121.6* | 94.1*
CCOC(=O)Cc1cc(=O)n2[nH]cc(-c3cccc(Br)c3)c2n1 | 8.3 | 3.8 | 26.3 | i | . | .
CNC(=O)C[C@@H]1CC[C@@H]2[C@H](COc3ccc(NC(=O)c4cscn4)cc3C(=O)N2C)O1 | . | 0.6 | . | . | . | .
Fc1ccccc1CNc1nc(NCC2CC2)nc2ccsc12 | 12.6 | 2.4 | -1.4 | 0.0 | . | .
C[C@H]1CN([C@@H](C)CO)S(=O)(=O)c2ccc(-c3ccc(F)cc3)cc2O[C@H]1CN(C)C(=O)C1CCCCC1 | . | -2.8 | . | . | . | .
COc1cc2c(cc1OC)C(C)N(C(=O)c1cccs1)CC2 (centres undefined) | -5.9 | . | -1.1 | -1.1 | . | .
COc1ccc(-c2ccc(C(=O)NCCN(C)C)c3occc23)c(C)c1 | 6.2 | 1.6 | 33.1* | i | 32.9* | 24.7*
COc1ccccc1Cc1c(-c2ccc(OC)c(OC)c2)nc2ccc(C)cn12 | . | 17.6 | 45.5* | . | 118.9* | 93.8*
CCCCN(CC)C(=O)c1cc2c(=O)n3cccc(C)c3nc2s1 | 11.0 | 2.6 | 69.5* | i | + | 166.8*
Cc1ccc2cc3cc(C(=O)NCc4ccco4)oc3nc2c1 | 34.2* | -0.5 | 46.3* | i | 7.8 | -5.4
Cc1ccccc1NC(=S)NNC(=O)c1ccncc1 | 11.5 | . | 0.7 | -0.3 | . | .
COC(=O)c1ccc(Oc2c(C(F)(F)F)oc3c(CN4CCN(C)CC4)c(O)ccc3c2=O)cc1 | 16.4 | -0.8 | -1.1 | i | . | .
CC(C)CC#Cc1cnc2c(c1)C(=O)N([C@H](C)CO)C[C@@H](C)[C@@H](CN(C)C(=O)c1ccc3c(c1)OCO3)O2 | . | -4.1 | . | . | . | .
